Source: PMC4336329 (PLoS ONE, 2015)
About 14,000 (4.5%) of roughly 310,000 compounds showed an effect of 50% or more. Effects have a minus sign here. For the sample, strong results were picked, then their nearest neighbours and some compounds at random.

molecular target: human ether-à-go-go-related gene (hERG) potassium channel (human, UniProt Q12809); assay: primary screen, population patch clamp on CHO cells stably expressing hERG; higher = less effect of the substance
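Further: peak tail current of the secondary pulse compared with the same well before compound.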

Sequence of human ether-à-go-go-related gene (hERG) potassium channel (Q12809 whole entry, looked up): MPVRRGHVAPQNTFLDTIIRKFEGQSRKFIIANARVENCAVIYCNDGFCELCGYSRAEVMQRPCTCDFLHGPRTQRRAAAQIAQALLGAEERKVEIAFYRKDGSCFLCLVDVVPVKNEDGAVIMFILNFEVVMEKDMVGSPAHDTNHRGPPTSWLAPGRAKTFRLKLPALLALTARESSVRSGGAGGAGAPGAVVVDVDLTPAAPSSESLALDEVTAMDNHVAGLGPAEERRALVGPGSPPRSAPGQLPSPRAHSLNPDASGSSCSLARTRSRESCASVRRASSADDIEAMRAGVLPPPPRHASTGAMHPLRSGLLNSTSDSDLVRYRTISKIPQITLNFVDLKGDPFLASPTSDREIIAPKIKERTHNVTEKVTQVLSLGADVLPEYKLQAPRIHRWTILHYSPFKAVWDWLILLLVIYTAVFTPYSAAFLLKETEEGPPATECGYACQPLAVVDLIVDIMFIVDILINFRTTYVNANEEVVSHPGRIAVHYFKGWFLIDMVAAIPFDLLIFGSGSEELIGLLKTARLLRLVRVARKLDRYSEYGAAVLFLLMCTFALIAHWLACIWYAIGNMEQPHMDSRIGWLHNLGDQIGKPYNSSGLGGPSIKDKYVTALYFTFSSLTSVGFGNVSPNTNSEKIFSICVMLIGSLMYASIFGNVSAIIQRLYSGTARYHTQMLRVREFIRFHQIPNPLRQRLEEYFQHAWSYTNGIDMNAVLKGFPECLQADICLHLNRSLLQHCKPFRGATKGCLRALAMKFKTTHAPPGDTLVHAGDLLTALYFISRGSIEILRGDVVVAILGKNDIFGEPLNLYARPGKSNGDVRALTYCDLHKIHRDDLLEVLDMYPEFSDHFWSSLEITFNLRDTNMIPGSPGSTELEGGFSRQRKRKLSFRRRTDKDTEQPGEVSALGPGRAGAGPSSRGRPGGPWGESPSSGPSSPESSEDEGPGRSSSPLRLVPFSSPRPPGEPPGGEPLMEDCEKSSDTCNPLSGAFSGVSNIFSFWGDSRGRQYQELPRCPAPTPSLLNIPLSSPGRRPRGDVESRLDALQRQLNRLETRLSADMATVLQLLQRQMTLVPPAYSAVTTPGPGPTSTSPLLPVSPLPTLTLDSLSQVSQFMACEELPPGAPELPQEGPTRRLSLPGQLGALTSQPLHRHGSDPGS

SMILES | hERG current change (%, negative = inhibition) at 10uM
COc1ccccc1-c1coc2c(CN3CCOCC3)c(O)ccc2c1=O | 8.17%
Cc1ccc(NC(=O)CCN2CCC(Cc3ccccc3)CC2)cc1 | -75.1%
CCOC(=O)C1(CC2CCCCO2)CCN(S(=O)(=O)c2cccc(F)c2)CC1 (centres unmarked) | 29.8%
O=C(COc1cccc(-n2cnnn2)c1)Nc1ccc([N+](=O)[O-])cc1 | -43.6%
CCc1cccc(NC(=O)CCSCCC(=O)Nc2cccc(CC)c2)c1 | -9.75%
COc1ccc(C(C(=O)NC2CCCC2)N(Cc2cccnc2)C(=O)Cc2cccs2)cc1OC (centres unmarked) | -1.66%
CCc1nnc(NC(=O)c2cccs2)s1 | 9.54%
Cn1c(=O)[nH]c(=O)c2c1nc(N1CCCC1)n2CCCSc1nnnn1-c1ccccc1 | -13.5%
Cc1ccccc1OCC(O)Cn1c(=N)n(CCN2CCOCC2)c2ccccc21.Cl (centres unmarked) | -61.5%
Cc1nc2ncccn2c1-c1csc(Nc2cccc(C(=O)O)c2)n1 | 5.55%
COc1ccccc1C1C2=C(CCCC2=O)N(CC(=O)O)C2=C1C(=O)CCC2 | 15.9%
COc1cc(C=O)ccc1OCc1ccncc1 | 16.5%
COCCCNc1nc2ccccc2nc1NS(=O)(=O)c1ccc(C)cc1 | -8.35%
Cc1cc(C(=O)N/N=C/C=C/c2cccc([N+](=O)[O-])c2)n[nH]1 | -3.28%
Cc1ccc(OCC(=O)N(Cc2ccc(C)o2)C2CCS(=O)(=O)C2)cc1 (centres unmarked) | -52.3%
COc1ccc(-c2onc(C)c2-c2cnn(-c3ccccc3)c2)c(O)c1 | 3.71%
COc1ccc(NCc2ccc(OC)c(OC)c2)cc1 | 2.67%
CCOc1ccc(C2c3[nH]c4ccccc4c3CCN2CCCn2cccn2)cc1 (centres unmarked) | -68.7%
CC(=O)N1CCN(c2ccccc2NC(=O)COc2ccccc2C)CC1 | -14%
COc1cccc(-n2c(SCC(N)=O)nc3c([nH]c4ccccc43)c2=O)c1 | -0.054%
Cc1ccccc1NC(=O)C1CCCN(C(=O)NCc2ccccc2)C1 (centres unmarked) | 1.82%
CCOC(=O)/C(C#N)=C/C=C1/C=CC=CN1C | 3.01%

SMILES | hERG current change (%, negative = inhibition) at 10uM
Cl.Oc1cccc(Nc2nc(NCC3CCCO3)c3ccccc3n2)c1 (centres unmarked) | -61.4%
COc1ccc(CNC(=O)CC23CC4CC(CC(C4)C2)C3)cc1 | 20.4%
CC(=O)N(c1ccccc1)C1SC(=O)N(c2ccccc2)C1=O (centres unmarked) | 13.9%
CCC(=O)Nc1cc(C(F)(F)F)ccc1N1CCOCC1 | 1.09%
COc1ccc(NC(=O)c2cc([N+](=O)[O-])ccc2N2CCN(C)CC2)cc1 | -43.4%
CCn1nc(C)c(CN2CCC(C(=O)Nc3cccc(-c4cccc(F)c4)c3)CC2)c1C | -67%
O=C(NCc1cccc(C(F)(F)F)c1)C1CC2Cn3c(nc4ccccc43)C2N1Cc1ccccc1 (centres unmarked) | -57.8%
COc1ccc(CCNc2cc(-c3ccccc3)nc3ncnn23)cc1 | -2.18%
COc1ccc(CSc2nc3ccccc3c(=O)[nH]2)cc1F | 36.6%
Cc1ccc(OCC(=O)N(Cc2cccs2)C2CCS(=O)(=O)C2)cc1C (centres unmarked) | 4.21%
COCC(C)NC(=O)c1noc2c1CCc1cc(OC)ccc1-2 (centres unmarked) | -25.9%
O=C(c1ccc(OC2CCN(Cc3ccc(C(F)(F)F)cc3)CC2)cc1)N1CCCCC1 | -57.2%
CN(C)c1nc(OCCNC(=O)Nc2ccccc2)nc(N2CCCCC2)n1 | 0.123%
COCCCn1c(SCC(=O)N2CCOCC2)nc2ccccc2c1=O | -5.65%
CC1CN(CCOc2ccc([N+](=O)[O-])cc2)CC(C)O1.O=C(O)C(=O)O (centres unmarked) | -46.2%
CCCNC(=O)CN1CCC(c2nc3ccccc3[nH]2)CC1 | 15.6%
COc1cc2[nH]c(=O)c(C(=O)NCCCN3CCOCC3)c(O)c2cc1OC.Cl | 9.48%
Cn1c(=O)[nH]c(=O)c2c1nc(Br)n2CC(O)COc1ccccc1 (centres unmarked) | -0.394%
CCOC(=O)C1(Cc2ccc(OC)cc2)CCN(C(=O)C2=CCCC2)CC1 | -33.8%
CCc1cc2c(CN3CCN(CCO)CC3)cc(=O)oc2cc1O | 15.6%
O=C(NCCCN1CCOCC1)c1cc2c([nH]c3ccccc32)c(-c2cccc(Br)c2)n1 | -40.8%
COc1ccc(N2C(=O)CCC(C(=O)Nc3ccccn3)C2c2ccc(OC)c(OC)c2)cc1 (centres unmarked) | 8.15%

SMILES | hERG current change (%, negative = inhibition) at 10uM
O=C(CSc1nc2nccnc2c(=O)n1Cc1cccs1)Nc1ccccc1F | -69.1%
Cc1cc(C)c2c(CN3CCN(Cc4ccc5c(c4)OCO5)CC3)cc(=O)oc2c1C | -45.8%
COc1nnc(-c2ccc(C)c(S(=O)(=O)NCC3CCCO3)c2)c2ccccc12 (centres unmarked) | -69.5%
CCN(CC)S(=O)(=O)c1ccc(N2CCOCC2)c(NC(=O)c2cccc3ccccc23)c1 | 7.99%
COc1ccccc1OCC(=O)NCC(c1cccs1)N1CCOCC1 (centres unmarked) | -4.48%
CCC[N+]1(CC#CC(O)(c2ccccc2)C2CCCCC2)CCCCC1.[Br-] (centres unmarked) | 12.1%
CCN(CC)CCSc1nc(O)c(Cc2ccccc2)c(=O)n1-c1ccccc1.Cl | 15.8%
Cc1nc2scc(C)n2c(=O)c1S(=O)(=O)NCC1CCN(Cc2ccc(Cl)cc2)CC1 | -50.1%
COc1ccc(C(CCN(Cc2ccc(OC)c(OC)c2)C(C)=O)c2ccccc2)cc1 (centres unmarked) | -33.9%
Cc1ccc(F)c(NC(=O)c2c(-c3ccccc3)noc2C)c1 | 7.17%
O=C(CSc1nnc(Cc2cccs2)n1-c1ccccc1)NC1CCCCC1 | -62.5%
Cc1ccc(-n2nnnc2SCC(=O)c2c(N)n(C3CC3)c(=O)[nH]c2=O)c(C)c1 | -4.23%
COc1ccc(NC(=O)c2ccc(-c3nn(C)c(=O)c4ccccc34)cc2)cc1C(N)=O | 6.4%
Cl.O=C(c1ccc(Cl)c(S(=O)(=O)N2CCCC2)c1)N1CCN(c2ccc(F)cc2)CC1 | -58.5%
O=C(NC1CCCCC1)C(c1cccs1)N(CCCN1CCOCC1)C(=O)c1ccc(-c2ccccc2)[nH]1 (centres unmarked) | -66.5%
CCN1C(=O)[C@H]2[C@@H](c3ccc(-c4ccc(OC)cc4)cc3)N[C@@](Cc3ccccc3)(C(=O)OC)[C@H]2C1=O.O=C(O)C(F)(F)F | 3.09%
Cc1cccn2c(=O)c(/C=C(\C#N)C(=O)NCc3ccco3)c(N3CCCCCC3)nc12 | -36.5%
Cc1ccsc1CN(C(=O)c1ccccc1)C1CCS(=O)(=O)C1 (centres unmarked) | 2.16%
Cc1ccc(N(C(=O)Cc2cccs2)C(C(=O)NCC2CCCO2)c2ccncc2)cc1 (centres unmarked) | 11.5%
COc1cccc(C2=CC(=O)C[C@H](c3ccc(Cl)cc3)C2)c1 | 15.4%
C/C(=N/NC(=O)c1ccc2c(c1)OCO2)c1cccc([N+](=O)[O-])c1 | -10.1%
Cc1cc(Cl)ccc1OCc1cn2cccnc2n1 | -17.5%

SMILES | hERG current change (%, negative = inhibition) at 10uM
CN1CCN(CCC(=O)N/N=C/c2cc3c(cc2[N+](=O)[O-])OCO3)CC1 | 9.64%
O=C(CN1CCOCC1)Nc1ccc2c(c1)OCCO2.O=C(O)C(=O)O | 15%
COC(=O)c1[nH]c(C)c(/C(O)=C2\C(=O)C(=O)N(CCN(C)C)C2c2cccs2)c1C (centres unmarked) | 16.9%
O=C(NCc1cccnc1)c1cc(Sc2ccccc2Cl)nc2ccccc12 | -5.45%
Cc1nc2cc(NC(=O)c3ccc(Br)s3)ccc2s1 | 20%
CCc1cc2c(N3CCCCC3)ncnc2s1.Cl | -7.21%
Cc1cc(N2CC34C=CC(O3)C(C(=O)O)C4C2=O)no1 (centres unmarked) | 2.22%
C=CCNC(=S)N/N=C(\C)c1ccc(-n2ccnc2)cc1 | -43%
COc1ccc([C@@H](C)NC(=O)c2ccc3oc(C(C)C)nc3c2)cc1 | 26.1%
N#CCc1nc(CSc2nc3ccccc3s2)cs1 | -2.16%
CC(C)OC(=O)c1ccc(OC(=O)c2cccnc2)cc1 | 12.5%
CCc1cc2c(SCC(=O)NCC3CCCO3)ncnc2s1 (centres unmarked) | -1.05%
CCCCC(=O)Nc1ccc2c(c1)nc(CCNC(=O)c1ccco1)n2C | -11.1%
COc1ccc2cc3cc(C(=O)NCCCN4CCc5ccccc5C4)sc3nc2c1 | -32.7%
Cc1cc2ccccn2c1C(=O)c1ccc(NN)c([N+](=O)[O-])c1 | -6.4%
Cc1ccc(NC(=O)CSCC(=O)N2CCN(c3cccc(C(F)(F)F)c3)CC2)cc1 | -13%
Cn1cnnc1Sc1cc(N2CCN(S(=O)(=O)c3ccccc3)CC2)ccc1[N+](=O)[O-] | -60.5%
COc1ccc(Nc2nc(N)c3ccccc3n2)c(OC)c1.Cl | -14.9%
O=c1ccc2cc(S(=O)(=O)N3CCN(c4ccc(Cl)cc4)CC3)ccc2o1 | -52.8%
OCCC1CN(Cc2ccccc2OC2CCCC2)CCN1Cc1ccsc1 (centres unmarked) | -68.7%
